From PubChem BioAssay (Tox21)
Unmarked numbers belong to inactive results. Calls of active or inactive are those of the source. The call rests on the fitted dose curve; in most records, active means well fitted curve in the direction sought with a large enough effect in the repeat runs; inconclusive means weak or mixed curves; inactive means flat fitted curve, though single readings scatter.

experiment: qHTS assay to test for compound auto fluorescence at 460 nm (blue) in HEK293 cells (AID 720678); conditions: blue autofluorescence 405/460 nm; series mostly up to 91.3 µM; fluorescence, % of triamterene: at the top concentration
Source text: National Center for Advancing Translational Sciences [NCATS]
NIH Chemical Genomics Center [NCGC]
U.S. Environmental Protection Agency [EPA]
National Institutes of Environmental Health Sciences [NIEHS]
National Toxicology Program [NTP]
U.S. Food and Drug Administration [FDA]
Compound auto fluorescence often interferes with screening of the compound library against various biological targets and signaling pathways. Some of these compounds may have fluorophoric properties. Such properties may interfere with the assay outputs resulting in false positives and/or negatives. To decrease such complications and ensure the compound activities are relevant in terms of biological response, the Tox21 10K compound library was screened for auto fluorescence.
From the fluorophores used as reporter signals in our screening assays, the auto fluorescence equivalencies of compounds against three fluorophores have been evaluated: Triamterene, Fluorescein and Rose Bengal sodium for blue, green and red fluorescence, respectively. The fluorescence intensities were measured using Excitation/Emission wavelengths at 405/460nm, 485/535nm and 540/590nm for blue, green and red labels, respectively. This assay includes the blue fluorescence data.
Tox21 Assay Protocol Summary:
2,000 HEK293 cells in 5 uL of culture medium containing 10% dialyzed FBS per well were dispensed into black wall/clear bottom 1536-well plates using a Multidrop Combi Dispenser (Thermo Scientific). The assay plates were incubated for 4-5 hr at 37C to allow cell attachment to the well bottom, followed by the transfer of 23 nL compound or DMSO vehicle by a pintool work station (Kalypsys, San Diego, CA). After the assay plates were incubated overnight at 37C and 5% CO2, fluorescence intensities in the assay plates were measured by an Envision (PerkinElmer, Shelton, CT) plate reader using three labels for measuring blue, green and red fluorescence at […] 460, 535 and 590nm respectively.
On the % scale 0 is the no-effect control and ±100 the full control effect; potency means the concentration at half of the fitted maximal effect; tags describe the fitted curve by direction and shape or compound fluorescence and quenching.

First: CCCCCCCCCCC1CO1 (stereo not given)
Second: CC(C)CCCCCCN
The “fluorescence, % of triamterene” value of the first is lower: -0.0491% for the first, -0.0173% for the second.

Going from `C=C[Si](OC)(OC)OC` to `CCO[Si](CCCN=C=O)(OCC)OCC`, the “fluorescence, % of triamterene” value falls from 0.0379% to -0.0187%.

Going from `Cc1ccc(Nc2ccc(O)c3c2C(=O)c2ccccc2C3=O)cc1` to `O=S(=O)(O)c1ccccc1O`, the “fluorescence, % of triamterene” value rises from -0.064% to -0.01%.

Going from `C#CC(C)(O)CC(C)C` (stereo not given) to `CC(C)CCOC(=O)CC(C)C`, the “fluorescence, % of triamterene” value rises from -0.0344% to -0.0007%.

Going from `CCC(C)(C)C1CCC(OC)CC1` (stereo not given) to `CCC(C)OC(=O)N1CCCCC1CCO` (stereo not given), the “fluorescence, % of triamterene” value falls from 0.0317% to 0.0239%.

Compared with `CCC(=O)/C=C/c1ccc(OC)cc1`, `COc1ccc(COC=O)cc1` is higher in “fluorescence, % of triamterene” value: -0.472% for the first, -0.0663% for the second.

Going from `CC1(C)SC(C)(C)SC(C)(C)S1` to `CC(=O)O[C@H](CC(=O)[O-])C[N+](C)(C)C`, the “fluorescence, % of triamterene” value falls from 0.0679% to 0.0165%.

First: N#CC1(O)CCCCC1
Second: c1ccc(SCCSc2ccccc2)cc1
The “fluorescence, % of triamterene” value of the first is higher: 0.0557% for the first, 0.0139% for the second.

Compared with `C[C@H](O)C(=O)Nc1c(I)c(C(=O)NC(CO)CO)c(I)c(C(=O)NC(CO)CO)c1I`, `NS(=O)(=O)c1cc2c(cc1C(F)(F)F)NC(Cc1ccccc1)NS2(=O)=O` (stereo not given) is higher in fluorescence, % of triamterene: -0.0154% [at 18.6 µM] for the first, 0.0799% [at 18.6 µM] for the second.

Compared with `NC(N)=NS(=O)(=O)c1ccc(N)cc1`, `O=C(O)/C=C/c1ccc(Cn2ccnc2)cc1` is lower in fluorescence, % of triamterene: 0.195% [at 18.6 µM] for the first, -0.0046% [at 18.6 µM] for the second.

For `C1CCCCCCCCCCC1`, the fluorescence, % of triamterene was -0.115% [at 18.6 µM].

First: CCOC(=O)[C@H](CCc1ccccc1)N[C@@H](C)C(=O)N1CCC[C@H]1C(=O)O
Second: CC(C)[N+](C)(C)CC(O)COc1cccc2ccccc12 (stereo not given)
The “fluorescence, % of triamterene” value of the first is higher: 0.13% [at 46 µM] for the first, 0.0571% [at 46 µM] for the second.

Going from `Oc1ccc2c(c1)OC[C@@H](N1CCC(O)(c3ccc(F)cc3)CC1)[C@H]2O` to `Cn1ccc2cc3c(cc21)CCN3C(=O)Nc1cccnc1`, the “fluorescence, % of triamterene” value falls from 0.0189% [at 46 µM] to -0.0347% [at 46 µM].

Compared with `CCCCCOC(=O)Nc1nc(=O)n([C@@H]2O[C@H](C)[C@@H](O)[C@H]2O)cc1F`, `CCCOc1ccccc1-c1nc2n[nH]nc2c(=O)[nH]1` is lower in “fluorescence, % of triamterene” value: 0.0083% [at 46 µM] for the first, -0.175% [at 46 µM] for the second.

Compared with `Cc1cc(C)cc(OCC2CNC(=O)O2)c1` (stereo not given), `C/C=C1\C(=O)C[C@H]2[C@@H]3CCC4=CC(=O)CC[C@]4(C)[C@H]3CC[C@]12C` is higher in “fluorescence, % of triamterene” value: -0.132% [at 46 µM] for the first, 0.0124% [at 46 µM] for the second.

First: OC[C@H]1O[C@@H]2O[C@H]3[C@H](O)[C@@H](O)[C@@H](O[C@H]4[C@H](O)[C@@H](O)[C@@H](O[C@H]5[C@H](O)[C@@H](O)[C@@H](O[C@H]6[C@H](O)[C@@H](O)[C@@H](O[C@H]7[C@H](O)[C@@H](O)[C@@H](O[C@H]8[C@H](O)[C@@H](O)[C@@H](O[C@H]9[C@H](O)[C@@H](O)[C@@H](O[C@H]1[C@H](O)[C@H]2O)O[C@@H]9CO)O[C@@H]8CO)O[C@@H]7CO)O[C@@H]6CO)O[C@@H]5CO)O[C@@H]4CO)O[C@@H]3CO
Second: CC(C)CCCC(C)CCCC(C)CCCCC(C)CCCC(C)CCCC(C)C (stereo not given)
The “fluorescence, % of triamterene” value of the first is lower: -0.042% [at 46 µM] for the first, 0.179% [at 46 µM] for the second.

In the case of `O=C(O)/C=C/c1ccc(/C=C/C(=O)O)cc1`, the “fluorescence, % of triamterene” value is reported as -0.0335% [at 46 µM].

Compared with `N[C@@H](CS)C(=O)O`, `COc1ccc(NC(C)=O)cc1` is higher in “fluorescence, % of triamterene” value: -0.133% [at 95.7 µM] for the first, -0.0122% [at 95.7 µM] for the second.

Going from `CCCCCCCCN(C)CCCCCCCC` to `O=[N+]([O-])c1ccc(Oc2ccc([N+](=O)[O-])cc2)cc1`, the “fluorescence, % of triamterene” value rises from -0.136% [at 95.7 µM] to 0.0669% [at 95.7 µM].

In the case of `CCC(C(=O)NC(N)=O)c1ccccc1` (stereo not given), the Potency is reported as “inactive”.
For `CO`, the Potency was “inactive”.
In the case of `Nc1ccc2cc(S(=O)(=O)O)ccc2c1`, the Potency is reported as 31.6 µM [fluorescent] (active).
In the case of `[O-][N+](=Nc1ccccc1)c1ccccc1`, the Potency is reported as “inactive”.
